ChEMBL document CHEMBL3988442, “University of Dundee, Small-Polar-MMV Screening Library” (2021)
For part of these data: Potency and affinity values are given separately.

Key:
Parameters in all cases: scale not given: direction of the effect not stated beside the values
[1] = target: Protein translocase subunit SecA (Escherichia coli (strain K12)) (UniProt P10408); test: Assay to Identify E. coli SecA ATPase Inhibitors; assay type: functional; conditions: 30 µM
[2] = target: T1, Ubiquitin-activating enzyme e1, putative (Leishmania donovani (strain BPK282A1)) (UniProt E9BSI1); test: Leishmania donovani Ubiquitin Activating Enzyme (LdE1); assay type: functional; conditions: 30 µM
T1 sequence (whole entry): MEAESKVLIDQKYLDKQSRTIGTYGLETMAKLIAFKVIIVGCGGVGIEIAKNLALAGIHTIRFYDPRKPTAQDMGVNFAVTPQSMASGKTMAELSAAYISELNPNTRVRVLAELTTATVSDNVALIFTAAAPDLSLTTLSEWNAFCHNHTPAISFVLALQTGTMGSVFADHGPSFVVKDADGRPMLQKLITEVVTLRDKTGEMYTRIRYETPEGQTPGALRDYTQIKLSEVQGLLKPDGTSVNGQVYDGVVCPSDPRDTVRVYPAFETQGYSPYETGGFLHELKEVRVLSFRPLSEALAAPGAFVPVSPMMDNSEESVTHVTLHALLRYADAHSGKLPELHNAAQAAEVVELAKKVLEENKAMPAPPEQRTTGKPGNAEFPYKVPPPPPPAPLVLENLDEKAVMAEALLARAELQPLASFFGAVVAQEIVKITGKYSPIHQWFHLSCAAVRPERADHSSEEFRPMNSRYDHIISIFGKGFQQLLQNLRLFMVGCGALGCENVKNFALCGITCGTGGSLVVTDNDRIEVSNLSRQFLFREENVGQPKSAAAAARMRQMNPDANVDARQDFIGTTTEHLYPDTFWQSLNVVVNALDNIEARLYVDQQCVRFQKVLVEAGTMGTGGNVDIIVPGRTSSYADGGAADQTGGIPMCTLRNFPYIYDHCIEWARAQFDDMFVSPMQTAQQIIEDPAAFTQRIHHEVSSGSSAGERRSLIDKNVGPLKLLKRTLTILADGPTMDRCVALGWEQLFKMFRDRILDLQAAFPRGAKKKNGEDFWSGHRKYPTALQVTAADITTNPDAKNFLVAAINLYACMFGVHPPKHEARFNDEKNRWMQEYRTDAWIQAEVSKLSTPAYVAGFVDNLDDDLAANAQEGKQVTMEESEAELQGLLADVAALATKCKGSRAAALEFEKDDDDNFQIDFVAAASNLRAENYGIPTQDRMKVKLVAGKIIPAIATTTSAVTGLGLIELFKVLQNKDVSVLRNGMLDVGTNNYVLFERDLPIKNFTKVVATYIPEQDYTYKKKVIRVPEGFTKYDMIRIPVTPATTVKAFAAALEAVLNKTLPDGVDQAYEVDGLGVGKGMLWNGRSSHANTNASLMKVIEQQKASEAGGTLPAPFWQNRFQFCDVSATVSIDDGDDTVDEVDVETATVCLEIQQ

[3] = target: AMP-activated protein kinase, AMPK (Homo sapiens) (UniProt P54646+O43741+P54619+Q9UGJ0+Q9Y478+Q13131+Q9UGI9); test: AMP-dependent Kinase enzyme assay. An in vitro enzyme assay that detects ADP turnover that is directly proportional to AMPK activity. This uses naive AMPK that is activated during the assay with MK-8722; assay type: functional; conditions: 30 µM
[4] = target: Sialic acid-binding Ig-like lectin 9 (Homo sapiens) (UniProt Q9Y336); test: Hs-Siglec9 ALPHAscreen SOP 20170721; conditions: 10 µM
Sialic acid-binding Ig-like lectin 9 (Homo sapiens), sequence (Q9Y336 whole entry): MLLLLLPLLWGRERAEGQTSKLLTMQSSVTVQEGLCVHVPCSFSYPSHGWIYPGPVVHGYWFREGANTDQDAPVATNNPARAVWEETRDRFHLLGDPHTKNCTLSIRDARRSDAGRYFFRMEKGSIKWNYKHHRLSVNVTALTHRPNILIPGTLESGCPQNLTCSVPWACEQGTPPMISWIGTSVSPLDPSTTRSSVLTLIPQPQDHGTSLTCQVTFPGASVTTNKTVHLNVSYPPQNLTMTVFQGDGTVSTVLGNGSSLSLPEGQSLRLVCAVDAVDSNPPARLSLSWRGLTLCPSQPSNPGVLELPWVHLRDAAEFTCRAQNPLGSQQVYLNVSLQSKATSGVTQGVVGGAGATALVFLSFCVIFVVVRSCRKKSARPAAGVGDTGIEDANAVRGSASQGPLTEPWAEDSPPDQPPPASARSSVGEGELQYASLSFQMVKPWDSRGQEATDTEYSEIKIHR

Trypanosoma cruzi = test: Trypanosoma cruzi phosphomannomutase and mannose-1-phosphate guanylyltransferase assay; assay type: functional; conditions: 10 µM
[5] = target: T2, Arginase-2, mitochondrial (Homo sapiens) (UniProt P78540); test: in vitro enzyme assay to detect the production of urea directly proportional to the activity of Arginase II; assay type: functional; conditions: 33.3 µM; also: in the data most compounds retested in dose-response had high values
T2 sequence (whole entry): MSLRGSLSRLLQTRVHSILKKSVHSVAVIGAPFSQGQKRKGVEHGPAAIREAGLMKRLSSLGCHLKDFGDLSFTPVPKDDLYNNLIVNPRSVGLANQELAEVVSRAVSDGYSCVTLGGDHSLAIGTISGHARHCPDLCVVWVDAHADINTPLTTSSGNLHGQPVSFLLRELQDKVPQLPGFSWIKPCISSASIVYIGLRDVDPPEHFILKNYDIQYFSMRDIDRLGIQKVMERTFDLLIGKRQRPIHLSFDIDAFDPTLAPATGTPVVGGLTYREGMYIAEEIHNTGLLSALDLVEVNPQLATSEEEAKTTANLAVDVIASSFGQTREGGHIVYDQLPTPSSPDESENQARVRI

[6] = target: T3, Proteasome subunit beta (Trypanosoma cruzi) (UniProt O96673); test: Trypanosoma cruzi proteasome chymotrypsin-like activity (TcProtChymo) assay.; also: in the data most compounds retested in dose-response had high values; assay type: functional; conditions: 9.37 µM
T3 sequence (whole entry): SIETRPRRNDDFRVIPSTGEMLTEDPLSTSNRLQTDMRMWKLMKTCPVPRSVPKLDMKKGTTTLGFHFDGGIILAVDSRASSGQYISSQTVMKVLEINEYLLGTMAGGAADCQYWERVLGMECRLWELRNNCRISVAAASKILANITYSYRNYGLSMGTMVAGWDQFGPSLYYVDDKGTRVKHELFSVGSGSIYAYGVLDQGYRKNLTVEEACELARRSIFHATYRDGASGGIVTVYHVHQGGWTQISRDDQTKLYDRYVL

Homo sapiens = species on record: Homo sapiens; test: To identify inhibition of the IFN signalling (Jak-Stat) pathway via expression of an eGFP reporter gene under the control of an IFN-stimulated response element (ISRE) containing MxA promoter.; assay type: functional; conditions: 30 µM
[7] = target: T4, Tyrosyl-tRNA synthetase, putative (Trypanosoma cruzi (strain CL Brener)) (UniProt Q4DSP6); test: Trypanosoma cruzi tyrosyl tRNA synthetase (TcYRS) _High Tyrosine SOP; assay type: functional; conditions: 30 µM; also: in the data most compounds retested in dose-response had high values
T4 sequence (whole entry): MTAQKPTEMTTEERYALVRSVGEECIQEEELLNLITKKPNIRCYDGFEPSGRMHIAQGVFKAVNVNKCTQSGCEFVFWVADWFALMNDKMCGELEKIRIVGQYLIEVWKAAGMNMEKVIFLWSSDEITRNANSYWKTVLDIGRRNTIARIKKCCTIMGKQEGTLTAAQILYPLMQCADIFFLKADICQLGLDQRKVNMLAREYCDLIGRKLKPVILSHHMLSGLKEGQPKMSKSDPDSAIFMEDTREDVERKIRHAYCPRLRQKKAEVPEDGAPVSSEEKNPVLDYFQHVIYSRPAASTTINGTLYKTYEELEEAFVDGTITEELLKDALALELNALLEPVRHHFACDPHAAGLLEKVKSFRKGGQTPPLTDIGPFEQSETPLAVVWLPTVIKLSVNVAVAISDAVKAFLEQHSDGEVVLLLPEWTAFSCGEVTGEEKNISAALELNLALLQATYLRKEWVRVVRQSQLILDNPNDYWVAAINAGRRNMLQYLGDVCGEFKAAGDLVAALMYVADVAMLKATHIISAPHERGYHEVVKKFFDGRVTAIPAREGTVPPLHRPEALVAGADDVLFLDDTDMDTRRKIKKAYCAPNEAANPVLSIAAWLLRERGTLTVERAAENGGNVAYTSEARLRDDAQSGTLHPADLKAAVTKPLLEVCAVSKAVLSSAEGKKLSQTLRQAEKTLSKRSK

[8] = target: T4, Tyrosyl-tRNA synthetase, putative (Trypanosoma cruzi (strain CL Brener)); test: Trypanosoma cruzi tyrosyl tRNA synthetase (TcYRS) SOP; assay type: functional; conditions: 30 µM
[9] = target: Chromo domain-containing protein 1 (Saccharomyces cerevisiae (strain ATCC 204508 / S288c) (Baker's yeast)) (UniProt P32657); test: ScCHD-1 Enzyme Inhibition Assay; assay type: functional; conditions: 30 µM; also: in the data most compounds retested in dose-response had high values
Chromo domain-containing protein 1 (Saccharomyces cerevisiae (strain ATCC 204508 / S288c) (Baker's yeast)), sequence (P32657 whole entry, the tested form may be a part): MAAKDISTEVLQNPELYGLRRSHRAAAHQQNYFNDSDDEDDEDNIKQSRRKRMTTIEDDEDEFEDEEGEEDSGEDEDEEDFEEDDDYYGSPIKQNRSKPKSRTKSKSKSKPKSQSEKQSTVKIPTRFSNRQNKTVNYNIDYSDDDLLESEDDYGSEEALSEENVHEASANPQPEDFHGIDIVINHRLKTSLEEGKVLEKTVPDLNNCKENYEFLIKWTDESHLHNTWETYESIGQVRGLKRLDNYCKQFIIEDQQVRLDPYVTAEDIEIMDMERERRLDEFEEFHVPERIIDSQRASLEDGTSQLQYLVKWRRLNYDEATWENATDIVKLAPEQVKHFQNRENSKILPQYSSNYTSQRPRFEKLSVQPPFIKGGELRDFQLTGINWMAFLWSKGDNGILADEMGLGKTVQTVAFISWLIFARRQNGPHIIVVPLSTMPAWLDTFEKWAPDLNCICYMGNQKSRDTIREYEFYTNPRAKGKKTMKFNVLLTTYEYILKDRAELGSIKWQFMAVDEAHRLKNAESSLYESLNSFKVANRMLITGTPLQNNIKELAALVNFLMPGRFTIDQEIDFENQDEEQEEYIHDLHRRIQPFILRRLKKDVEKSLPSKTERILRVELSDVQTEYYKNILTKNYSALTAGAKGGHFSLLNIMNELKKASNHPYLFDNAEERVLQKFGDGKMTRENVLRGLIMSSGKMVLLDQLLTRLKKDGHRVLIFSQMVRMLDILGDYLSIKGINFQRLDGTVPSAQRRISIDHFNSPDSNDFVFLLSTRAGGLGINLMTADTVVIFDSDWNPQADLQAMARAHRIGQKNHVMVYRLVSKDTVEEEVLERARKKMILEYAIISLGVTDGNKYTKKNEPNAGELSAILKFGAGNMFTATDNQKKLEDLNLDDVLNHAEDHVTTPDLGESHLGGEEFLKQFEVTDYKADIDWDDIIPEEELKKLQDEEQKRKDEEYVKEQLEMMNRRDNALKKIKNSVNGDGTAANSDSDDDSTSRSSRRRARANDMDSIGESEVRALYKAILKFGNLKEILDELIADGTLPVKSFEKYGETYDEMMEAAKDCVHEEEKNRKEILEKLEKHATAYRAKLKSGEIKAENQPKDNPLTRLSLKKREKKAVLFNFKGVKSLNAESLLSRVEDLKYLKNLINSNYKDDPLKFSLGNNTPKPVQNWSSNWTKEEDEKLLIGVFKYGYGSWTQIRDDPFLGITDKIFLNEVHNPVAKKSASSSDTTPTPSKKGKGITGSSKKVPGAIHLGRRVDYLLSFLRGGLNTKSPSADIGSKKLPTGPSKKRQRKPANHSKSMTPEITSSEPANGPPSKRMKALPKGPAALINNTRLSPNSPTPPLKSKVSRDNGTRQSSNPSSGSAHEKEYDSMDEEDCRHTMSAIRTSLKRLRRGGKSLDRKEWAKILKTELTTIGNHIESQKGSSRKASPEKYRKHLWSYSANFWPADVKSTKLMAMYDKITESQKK

Protein translocase subunit SecA (Escherichia coli (strain K12)), sequence (P10408 whole entry): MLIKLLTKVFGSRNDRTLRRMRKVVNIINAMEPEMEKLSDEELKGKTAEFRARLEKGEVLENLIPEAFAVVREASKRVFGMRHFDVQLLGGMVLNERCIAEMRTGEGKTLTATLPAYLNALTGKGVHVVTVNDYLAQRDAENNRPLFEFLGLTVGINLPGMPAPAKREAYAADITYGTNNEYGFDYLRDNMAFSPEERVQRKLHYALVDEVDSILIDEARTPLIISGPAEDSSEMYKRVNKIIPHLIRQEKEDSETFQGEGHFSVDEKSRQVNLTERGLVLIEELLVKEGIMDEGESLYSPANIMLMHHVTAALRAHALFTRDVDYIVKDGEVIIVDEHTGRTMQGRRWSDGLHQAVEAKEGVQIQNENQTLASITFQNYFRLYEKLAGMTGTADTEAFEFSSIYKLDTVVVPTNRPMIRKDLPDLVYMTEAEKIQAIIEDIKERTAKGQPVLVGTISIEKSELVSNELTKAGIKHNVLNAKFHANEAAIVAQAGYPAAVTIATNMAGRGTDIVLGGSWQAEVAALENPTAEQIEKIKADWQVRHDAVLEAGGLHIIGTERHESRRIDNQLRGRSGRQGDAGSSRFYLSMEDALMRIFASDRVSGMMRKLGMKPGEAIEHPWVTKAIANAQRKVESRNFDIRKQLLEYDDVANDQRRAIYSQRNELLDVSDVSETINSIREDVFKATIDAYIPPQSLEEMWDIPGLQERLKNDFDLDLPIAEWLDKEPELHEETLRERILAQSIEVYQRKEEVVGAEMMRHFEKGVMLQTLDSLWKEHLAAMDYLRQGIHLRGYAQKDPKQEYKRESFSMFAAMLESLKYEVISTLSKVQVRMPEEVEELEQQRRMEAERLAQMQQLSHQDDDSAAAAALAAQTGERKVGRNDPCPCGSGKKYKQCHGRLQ

SMILES	Percent Effect [1] [%]	Percent Effect [2] [%]	Percent Effect [3] [%]	Percent Effect [4] [%]	Percent Effect (Trypanosoma cruzi) [%]	Percent Effect [5] [%]	Percent Effect [6] [%]	Percent Effect (Homo sapiens) [%]	Percent Effect [7] [%]	Percent Effect [8] [%]	Percent Effect [9] [%]
COCCN1C[C@@H]2CCCO[C@@H]2[C@H](NC(=O)c2cnccn2)C1	-1.67	8	1.63	1.69	-2.32	-45.3	3.59	-4.03	5.21	-12.5	-7.48
Cc1cnn(CCNCC(O)COc2c(C)ccc(C)c2C)c1 (stereo unspecified)	-5.33	20.2	-11.8	20.1	6.7	-4.56	8.27	-1.01	7.39	21.5	-4.18
CN(CC1CCCCO1)C(=O)c1ccnc(OC2CCC2)c1 (stereo unspecified)	3.17	0	-6.16	1.71	6.18	10.9	8.62	29.6	-1.59	0	-2.67
CC(=O)N1CCCN(C(=O)NCCc2cc(Cl)cc(Cl)c2)CC1	-3.3	-8.86	10.6	0.0308	-2.77	7.1	1.54	13.1	0	2.53	-17.6
COCC1CC2(CCN(C(=O)c3cccn3C)CC2)CN1C(C)C (stereo unspecified)	-2.49	-13.5	4.17	-2.06	1.37	-1.67	0.761	-12.3	7.92	3.66	-4.39
NC(=O)c1ccc(CN2CCCC(O)C2)cc1 (stereo unspecified)	-2.93	13.5	-3.22	-5.21	4.69	37.5	17.2	0.641	5.94	15.8	-0.618
Cc1ccc(F)c(OC2(C(=O)O)CCN(C(=O)N3CCCC3)CC2)c1	0.204	-6.94	5.17	-4.4	-1.65	1.32	2.81	-7.85	2.1	0	2.52
Cc1noc(C2CCN(C(=O)c3c(C)noc3C)CC2)n1	-3.97	10.8	-5.85	7.55	1.47	0.248	11.9	-25.3	6.45	13.6	-4.31
CC(=O)N1CCCCC1c1cc(C(=O)N2CCOCC2)[nH]n1 (stereo unspecified)	-1.41	14.9	11	-1.29	-1.38	-0.232	6.86	2.98	5.38	14.3	-10.1
Cn1cnnc1C1CCCN(C(=O)NCc2ccc3c(c2)OCO3)C1 (stereo unspecified)	-5.4	-10.4	-2.19	-7.32	3.43	-12.8	11.2	-5.11	9.52	23.5	-12.6
O=C1NC(c2ccccc2)=N[C@@]12CC[C@@H]1CN(CC3CCOCC3)C[C@@H]12	-1.53	0	5.75	-1.86	-1.54	-48.6	0.684	-0.209	-27.1	-5	-1.93
CC(C)C(=O)N1CCN(C(=O)c2cscn2)[C@H]2CS(=O)(=O)C[C@H]21	-2.31	15.3	-5.83	5.33	2.04	4.42	13.9	-3.92	3.16	12.8	-0.218
O=C(Nc1ccccc1)C1CN(CC2CC2)CC12CCOCC2 (stereo unspecified)	-1.55	5.33	7.28	-3.04	-0.579	-8.42	10.4	-0.536	-3.12	-10	-4.82
Cc1nc(C)n(CC2CCCN(CCc3ccccn3)C2)n1 (stereo unspecified)	-8.02	13.9	-5.61	-6.83	2.36	-1.07	1.2	3.25	3.12	15.2	-36.4
Cc1nc(CN2CCCC(N(C)Cc3c(C)noc3C)C2)no1 (stereo unspecified)	-2.99	-15.6	-0.475	-1.55	9.7	-0.21	16.6	6.79	1.91	9.41	-22.6
Cc1nc(CN2CCc3ncnc(-c4ccc(F)cc4)c3CC2)cs1	-3.21	10.8	5.22	-0.105	-1.66	9.87	18.4	-9.45	5.41	17.9	-0.896
CC(=O)N1CCC(C(=O)N(C)[C@@H]2CCC[C@@H](N3CCCC3)[C@@H]2O)CC1	-6.98	20.3	-7.25	-2.3	6.13	-2.09	13.4	13.2	5.38	22.1	-22.6
CCc1nc(CN2CCCN(c3ncnc4ccccc34)CC2)no1	0.435	13	-3.4	2.9	4.03	-12.4	18.3	74.7	3.23	16.1	-2.22
Cn1cc(C2CCCN2C(=O)CCCOCc2ccccc2)cn1 (stereo unspecified)	-4.26	10.1	-1.48	-1.07	4.25	-1.9	7.62	2.8	0.493	3.8	-7.66
CN(C)CCNC(=O)c1cnc2c(c1)nc(-c1ccccc1Cl)n2C	-0.258	8.11	-1.84	30.9	3.81	1.74	9.36	17.4	7.53	16.1	-5.45
CN(C)CC1CN(c2ncnc3[nH]ccc23)CCO1 (stereo unspecified)	-5.15	16.5	22	2.27	0.103	-1.94	13.9	28.5	7.29	15.2	-33
